Vaccinia mCherry – inhibitors of vaccinia virus infection (mCherry reporter signal). 310,000 compounds, 0.63% hits. Vaccinia virus mCherry reporter infection, fluorescence. Potency, µM (titrated, usually from 36.5 µM), inactives show top-dose activity change, negative = inhibition, hits mostly inhibitors. AID 720579; calls by dose curve; tested in A549 cells; note: nearly all actives have a fitted effect of over 35% in size
HCV inh – HCV inhibition. Huh7.5.1 HCVcc-Cre infection, luciferase reporter, 44 h. Potency, µM (highest dose often 41.8 µM), for the others: at the highest dose activity change, negative = inhibition, hits mostly inhibitors. 340,000 compounds, 3.4% hits. AID 651820; active = well fitted inhibition curve with a large enough effect; inconclusive = small, poorly fitted or top-dose-only effect, or another doubt; inactive = no such curve, though single readings can be large or run the other way
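Compounds are dispensed onto cells plated 4 h earlier at 1,000 per well, with HCVcc-Cre virus (about 0.5 moi) added next. Following 44 h of culture, luminescent signal is measured for 15 sec after 15 min with substrate at room temperature.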
FMDV inh – foot and mouth disease virus antiviral activity | FMDV antiviral cell-based qHTS | Potency, µM (titrated, usually from 57.9 µM), inactives show at the highest dose activity change, negative = inhibition, actives largely listed as inhibitors | 410,000 compounds, 1.2% hits | AID 1159524; calls by dose curve; tested in HEK293T cells; note: read-out not given here; nearly all actives have a fitted effect of over 45% in size
MARV entry inh – inhibitors of Marburg virus binding or cell entry; Marburg virus pseudotyped entry inhibition, cell reporter; Potency, µM (series often up to 37.8 µM), inactives show at the top dose activity change, negative = inhibition, actives largely listed as inhibitors; 300,000 compounds, 1.8% hits; AID 540276; calls by dose curve; tested in HEK293 cells
Lassa entry inh – Lassa virus entry inhibition. Lassa virus pseudotype entry inhibition, cell reporter. Potency, µM (doses to about 37.9 µM), for the others: at the highest dose activity change, negative = inhibition, most hits filed as inhibitors. 300,000 compounds, 1.2% hits. AID 540256; calls by dose curve; tested in HEK293 cells; note: nearly all actives have a fitted effect of over 50% in size
Vaccinia Venus – vaccinia inhibition (Venus reporter) | Vaccinia virus Venus reporter expression, fluorescence | Potency, µM (top dose mostly 36.5 µM), for the others: at the top dose activity change, negative = inhibition, actives largely listed as inhibitors | 330,000 compounds, 0.46% hits | AID 720580; calls by dose curve; tested in A549 cells; note: nearly all actives have a fitted effect of over 30% in size
Numbers without * were called inactive; i = inactive; u = inconclusive; x = no result shown; ! = not active in a repeat; [ ] = remark or other dose. This is a sample that favours compounds with a hit; in the whole collection about 5.3% have one here. % is set by controls: 0 for no effect and ±100 for the full control effect; potency is the fitted concentration of half-maximal effect.

SMILES	Vaccinia mCherry	HCV inh	FMDV inh	MARV entry inh	Lassa entry inh	Vaccinia Venus
CC(=O)c1ccc(N2CCN(C(=S)Nc3ccc(Oc4ccccc4)cc3)CC2)cc1	u	4.5µM*	0%	u	u	-24%
C#CCN1C(=O)[C@]2(OCCC=C[C@@H]2C)c2cc(OC)ccc21	x	x	x	9%[14.2 µM]	x	x
COc1ccc(OCC(O)CNC(C)c2ccccc2)cc1 (centres undefined)	x	-29%	-1%	x	x	x
CCOc1ccc(Oc2nc(Nc3ccc(C)cc3)nc(N(C)C)n2)nn1	-22%	11µM*	u	u	-8%	-28%
Cc1ccsc1C(=O)N(Cc1cc2cc3c(cc2nc1N1CCOCC1)CCC3)CC1CCCO1 (centres undefined)	-4%	x	-1%	x	x	11%
COc1ccc(N(C)S(=O)(=O)c2cccc(C(=O)N3CCN(Cc4ccc5c(c4)OCO5)CC3)c2)cc1	-13%	u	u	u	u	-17%
O=C(Nc1ccc(Cc2nc3ccccc3s2)cc1)c1ccncc1	-24%	10µM*	-27%	u	-12%[46.1 µM]	-17%
CCOC(=O)c1ccc(N=c2sc(C(=O)OC)cc(=O)n2Cc2ccco2)cc1	i	22µM*	0%	u	u	-7%
Cc1cc(C)cc(NC(=O)C2CCCN(c3nnc(C)c4c(C)n(-c5ccccc5)nc34)C2)c1 (centres undefined)	-22%	x	-22%	x	0%[46.1 µM]	-22%
CCOC(=O)N1CCN(C(=O)Cc2ccc(Cl)cc2)CC1	x	-3%	-1%	12%	0%	-3%
CC(=O)N1c2ccc(S(=O)(=O)N3CCC(C(=O)N4CCN(c5ccc(Cl)cc5)CC4)CC3)cc2CC1C (centres undefined)	x	10µM*	u	x	x	x
Cc1ccc(NC(=S)N(CCN(C)C)Cc2cc3cc(C)cc(C)c3[nH]c2=O)cc1	-28%	u	-15%	-14%	15%	-12%
COc1ccc2cc(-c3ccccc3)c(=O)oc2c1	i	u	-20%	u	4.5µM*	-25%
COCc1nc(-c2cc(Br)ccc2OC)no1	x	13µM*	-13%	-7%[46.1 µM]	1%	-3%
COc1ccc2nc(C)cc(N3CCN(c4ccccc4)CC3)c2c1	-20%	22µM*	-27%	u	-12%	-3%
COc1ccc(NC(=O)C2COc3ccccc3C2)cc1Cl (centres undefined)	-24%	x	-3%	x	4%[46.1 µM]	-15%
O=C(C1=C[C@H](c2ccc(Br)cc2)C[C@H](OCc2ccc(CO)cc2)O1)N1CCN(Cc2ccc3c(c2)OCO3)CC1	u	u	0%	x	x	u
COc1ccc2c(C)cc(SCC(=O)c3ccc4c(c3)OCO4)nc2c1	x	10µM*	-12%	-1%	29%	x
Cc1cc(C(=O)Nc2nc3c(s2)CCCC3)cs1	x	13µM*	-24%	u	u	x
Cc1ccc(NC(=O)c2ccc(-c3nn(C)c(=O)c4ccccc34)cc2)cc1	x	13µM*	u	-23%	-12%	x
O=C(Nc1ccc(Cl)c(C(F)(F)F)c1)NC1CC2CCCC(C1)N2Cc1ccccc1 (centres undefined)	u	25µM*	u	8.9µM*	u	u
COc1cc(Cl)c(CNC[C@H]2O[C@@H](n3cnc(C(N)=O)n3)[C@H](O)[C@@H]2O)c(Cl)c1O	-11%	22%	-1%	x	x	0%
CCc1cc(=O)oc2c3c(cc(OCC(=O)NC4CC4)c12)OC(C)(C)CC3	-9%	0.79µM*	-20%	x	x	-15%
COc1ccc(-c2ccc(-c3noc(C(C)C)n3)c(OC)n2)cc1	x	1.6µM*	1%	-12%	u	-14%
CNC(=O)Cn1c(C)cc(=O)c2cccc(C)c21	-14%	13%	-13%	-12%	u	-4%
SMILES	Vaccinia mCherry	HCV inh	FMDV inh	MARV entry inh	Lassa entry inh	Vaccinia Venus
CCC(C)Nc1ccc(NC(C)CC)cc1 (centres undefined)	u	22µM*	u	x	x	u
NC1CCN(c2cccc(Cl)n2)CC1	x	x	-21%	u	-7%	x
CC1C/C(=C/c2cccn2C)C(=O)/C(=C/c2cccn2C)C1 (centres undefined)	x	6.3µM*	u	u	u	x
Cc1ccc(C(=O)Cn2c(=N)n(N)c3ccccc32)cc1	x	-7%	40µM*	x	x	x
COc1ccc(NC(=O)C[C@H]2C(=O)N(CCc3ccccc3)C[C@@H]2Cc2ccccc2)cc1	-5%	x	-18%	x	16µM*	-13%
Cc1nc(N/N=C/c2ccc(O)cc2O)cc(N2CCOCC2)n1	1.1µM*	-18%	-9%	2.8µM*	u	u
O=C(Cc1ccc(S(=O)(=O)N2CCOCC2)s1)Nc1cc(C(F)(F)F)ccc1N1CCCC1	u	u	-30%	u	u	-9%
CC(C)(C)c1ccc(C(=O)NCCOc2ccccc2)cc1	-3%	-2%	20µM*	1.6µM*	u	-10%
Cc1ccccc1-n1c(SCC(=O)c2cc(C)n(C)c2C)nnc1-c1ccncc1	x	u	35µM*	u	u	x
COc1cccc(CNC(=O)C2CCCN(S(=O)(=O)N(C)c3ccc(F)cc3)C2)c1OC (centres undefined)	-12%	x	22µM*	x	-17%[46.1 µM]	-26%
Cc1ccc(S(=O)(=O)N2CCOCC2)cc1C(=O)Nc1ccc(N2CCCCCC2)cc1	u	5µM*	-13%	u	u	-27%
COc1cccc(CCN2CCC(CNS(=O)(=O)c3cc(-c4cc(C)no4)ccc3C)CC2)c1	x	13µM*	u	x	x	x
CN(C)C(=O)c1ccc(-c2ccc3ncnc(N4CCNCC4)c3c2)cc1	x	x	-4%	x	x	x
O=C1SCCN1N=Cc1ccc([N+](=O)[O-])o1	u	22µM*	-17%	u	u	u
C#CCN(Cc1ccccc1)S(=O)(=O)C=C	u	10%	u	x	x	1.6µM*!
CCn1c(CN2CCCCC2)nc2cc(NC(=O)c3cc(OC)c(OC)c(OC)c3)ccc21	i	x	u	-22%[46.1 µM]	-3%[46.1 µM]	-10%
Nc1ccc(C2(c3ccc(N)cc3)c3ccccc3-c3ccccc32)cc1	u	8.9µM*	u	u	7%	u
CCN1CCN(c2ncnc3c2cnn3-c2ccc(C)cc2)CC1	-12%	x	0%	x	u	-8%
O=C(C1CCCN(S(=O)(=O)c2ccc(Br)s2)C1)N1CCN(c2ccccc2)CC1 (centres undefined)	-17%	10µM*	u	u	u	-23%
O=[N+]([O-])c1cc(S(=O)(=O)C(F)(F)F)ccc1Sc1nc2ccccc2s1	x	-19%	u	u	u	-9%
Cc1cccc(C(=O)Nc2sc3c(c2C(=O)N2CCCCC2)CCC(C)C3)c1 (centres undefined)	-14%	x	-8%	-10%[46.1 µM]	5%[46.1 µM]	-11%
COc1ccc(Br)cc1CSC(=N)N	-6%	u	-25%	13µM*	0%[46.1 µM]	0%
